The test system of assay [1] is Thyroperoxidase (TPO), gene 445522. The assay is described as follows: CCTE_Simmons_GUA_TPO: CCTE's Guaiacol Assay for Thyroperoxidase (TPO) Inhibition, Simmons Lab (AID 2283750). In a few lines:
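Porcine thyroid microsomes (25 ug) in 200mM potassium phosphate, preincubated 30 s at 37C with compound (8 concentrations, 5 nM–87.5 uM) and 35mM guaiacol; 1mM H2O2 starts reaction. Absorbance change at 450nm over first 80 s; loss of signal versus DMSO, three replicates.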

In assay [2] the target is Luciferin 4-monooxygenase (Photinus pyralis) (UniProt P08659). Description: CCTE_Simmons_QuantiLum_inhib_2: CCTE's Firefly Luciferase Inhibition Assay, Simmons Lab (AID 2283767).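 As to AC50: potency for inhibitors that lower luciferase luminescence relative to DMSO.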 In a few lines:
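Counter-screen for nonspecific enzyme inhibition: purified firefly luciferase incubated 30 min at 37C with chemicals up to 87.5 uM final, then luminescence measured after luciferin/dATP injection; activity fitted against DMSO baseline.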

The nature of assay [3]: ACEA_AR_agonist_AUC_viability: ACEA Biosciences xCELLigence Real-Time Cell Analysis on Androgen Receptor Agonism for Viability (AID 2283775).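 As to AC50: viability read 80 hours after compound addition.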 In a few lines:
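Read-out is area under the impedance curve at 80 h post-dose in 22Rv1 cells, with DMSO as baseline and signal loss taken as reduced viability. Compounds ran in duplicate from 100 uM final.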

A short description of assay [4]: ACEA_AR_antagonist_AUC_viability: ACEA Biosciences xCELLigence Real-Time Cell Analysis on Androgen Receptor Antagonism for Viability (AID 2283776).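 Also: area under impedance growth curve at 80 h after dosing as viability; hits lower the growth signal relative to DMSO meaning cytotoxicity.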 In a few lines: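 22Rv1 human prostate cancer cells were seeded on electrode plates, monitored overnight, then exposed to eight 1:4 dilutions from 100 uM final. Impedance-based growth kinetics at 80 h gave an AUC viability endpoint normalized to DMSO.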

Assay [5] is described as follows: CEETOX_H295R_MTT_cell_viability: Viability Assessment in the CeeTox HT-H295R MTT Assay (AID 2283718; active = hit-call score of the fitted dose curve at least 0.9, where 1 is the maximum; inactive = score below 0.9;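 as to AC50: curve fitted both ways so AC50 may mark viability loss or gain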). The gist of the method:
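MTT reduction (0.5 mg/ml, 4 h at 37 C; absorbance at 570 and 650 nm) gave viability as background-corrected percent change versus controls. H295R cells had 48 h forskolin (10 uM) prestimulation, then 48 h chemical exposure at 0.1% DMSO.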

The nature of assay [6]: STM_H9_OrnCyssISnorm_ratio: Stemina devTOX quickPredict H9 human embryonic stem cell (hESC)-based Assay for Ornithine (ORN):Cystine (CYSS) Ratio (AID 2283714). The gist of the method: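 Steps: H9 hESCs in pluripotent state dosed 72h, medium plus compound renewed every 24h; conditioned medium from the final 24h deproteinized in 40% acetonitrile; ORN and CYSS quantified by UPLC-HRMS with C13 spike-ins; ratio relative to vehicle.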

Assay [7] in a line: ArunA_NOG_NucleusCount: ArunA Biomedical's Neurite Outgrowth (NOG) Assay for Nucleus Count (AID 2283756). As to the method:
ArunA_NOG (Neurite Outgrowth) is a cell-based, image-based assay that uses human H9-derived embryonic differentiated neurons (hNN). Measurements were taken 48 hours after chemical dosing in a 96-well plate.ArunA_NOG_NucleusCount is an assay component measured from the ArunA_NOG assay. It is designed to make measurements of viability related to the number of neurons, using a form of viability reporter, as detected with fluorescence intensity signals by HCS Fluorescent Imaging technology. Data from the assay component ArunA_NOG_NucleusCount was analyzed at the endpoint, ArunA_NOG_NucleusCount, in the positive analysis fitting direction relative to DMSO as the negative control and baseline of activity. […]
Chemical treatment: Differentiated hNN cells were seeded and immediately exposed to test medium for 48 h. Following chemical exposure, cell bodies were stained with Hoechst 33,258 to quantitate viable neuron count and neurites were labeled with bIII-tubulin/DyLight1 488. High content imaging assessed the neurite outgrowth endpoints: neurite total length per neuron (um), neurite count per neuron, and branch points per neurite using the methods described in (Harrill et al 2010). […] Plates were then loaded into a Cellomics ArrayScan VTI HCS reader high-content imaging system (ThermoFisher Scientific, Waltham, MA) for automated image acquisition and morphometric analyses. […]

A short description of assay [8]: ArunA_NOG_NeuriteLength: ArunA Biomedical's Neurite Outgrowth (NOG) Assay for Neurite Length (AID 2283757). In a few lines: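 Differentiated human H9-derived neurons were exposed for 48 h from seeding, then stained with Hoechst and βIII-tubulin. Automated high-content imaging gave total neurite length per valid neuron, counting processes >10 um. Loss of signal was scored versus DMSO.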

Assay [9] can be described thus: ArunA_NOG_NeuritesPerNeuron: ArunA Biomedical's Neurite Outgrowth (NOG) Assay for Neurites Per Neuron (AID 2283758). The gist of the method:
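Differentiated human H9-derived neurons exposed to chemicals for 48 h from seeding, then stained with Hoechst and βIII-tubulin/DyLight 488. Automated imaging counted neurites (processes >10 um) per valid neuron; loss of signal versus DMSO scored.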

A short description of assay [10]: ArunA_NOG_BranchPointsPerNeurite: ArunA Biomedical's Neurite Outgrowth (NOG) Assay for Branch Points Per Neurite (AID 2283759). In a few lines: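 Automated image analysis traced neurites (processes >10 um) from valid cell bodies after Hoechst and βIII-tubulin staining. hNN cells from H9 embryonic stem cells, 48 h exposure. Fitted bidirectionally against DMSO.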

The term AC50 denotes the midpoint of the concentration-response curve, whichever way the signal moves.

Results filed as inconclusive are left out. Activity calls are given as the source filed them. The calls were made as follows, unless noted: active = hit-call score of the fitted dose curve at least 0.9, where 1 is the maximum; inconclusive = response in the unintended direction; inactive = score below 0.9.

Luciferin 4-monooxygenase (Photinus pyralis), sequence (P08659 whole entry, looked up): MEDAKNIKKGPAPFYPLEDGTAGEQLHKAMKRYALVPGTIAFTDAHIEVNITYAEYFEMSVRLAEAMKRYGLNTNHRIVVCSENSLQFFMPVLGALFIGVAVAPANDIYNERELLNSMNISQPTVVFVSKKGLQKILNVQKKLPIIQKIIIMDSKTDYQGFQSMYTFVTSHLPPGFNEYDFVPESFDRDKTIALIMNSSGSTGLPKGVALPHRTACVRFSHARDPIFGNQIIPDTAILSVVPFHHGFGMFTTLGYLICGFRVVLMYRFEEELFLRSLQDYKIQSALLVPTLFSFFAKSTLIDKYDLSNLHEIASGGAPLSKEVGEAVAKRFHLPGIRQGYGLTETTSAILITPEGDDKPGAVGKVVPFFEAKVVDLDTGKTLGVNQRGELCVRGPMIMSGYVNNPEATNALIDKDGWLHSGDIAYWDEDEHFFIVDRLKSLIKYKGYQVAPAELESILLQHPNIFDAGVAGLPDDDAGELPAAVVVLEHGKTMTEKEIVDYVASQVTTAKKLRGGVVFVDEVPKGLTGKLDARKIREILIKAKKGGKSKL

On to `COc1ccccc1N`, for which, in assay [1], the AC50 is 33.2 µM (active). The result in assay [2], in assay [3] and in assay [4] was inactive.

Turning to `CCOP(=S)(OCC)O/N=C(\C#N)c1ccccc1`, the compound was classed as inactive in [5] and in assay [3]. Besides, the concentration at half-maximal activity (AC50) in assay [2] was 70 µM (active).

As to `CCC[CH2][Sn]([Cl])([Cl])[CH2]CCC`, in [5], the call was inactive. Besides, the values for the AC50 in assay [3] and in [4] were 4.16 µM (active) and 3.75 µM (active), respectively.

Consider `CCOP(=O)(OCC)OC(=CCl)c1ccc(Cl)cc1Cl`, for which the compound was called inactive in assay [5].

Turning to `Nc1ncn[nH]1`, the result in [6], in assay [7], in assay [8], in assay [9], in [10] and in assay [2] was inactive. In addition, in [3], the result was inactive.

Regarding `COC(=O)Nc1cccc(OC(=O)Nc2cccc(C)c2)c1`, the call in [5] and in assay [4] was inactive. Besides, the concentration at half-maximal activity (AC50) in assay [2] was 9.99 µM (active).

For `COc1ccc(N)cc1`, the result in assay [5], in [2], in [3] and in [4] was inactive.

For the compound `c1cc[c]([Sb]([c]2ccccc2)[c]2ccccc2)cc1`, the AC50 in [5] was 37.6 µM (active).

As for `CC(C)(C)c1ccccc1O`, the outcome in [5], in assay [2], in assay [3] and in assay [4] was inactive.

With `Cc1cc(C(C)(C)c2ccc(O)c(C)c2)ccc1O`, the outcome in assay [5] was inactive.

On to `N#CCCC(Br)(C#N)CBr` (configuration not stated), for which the AC50 in [6] is 70.1 µM (active). For the same compound, the compound was called inactive in [4].

`Oc1c(Br)cc(Br)cc1Br`: in assay [5], the AC50 is 93.6 µM (active). Also, the compound was called inactive in [4].

In the case of `OC(Cc1ccccc1Cl)(Cn1[nH]cnc1=S)C1(Cl)CC1` (configuration not stated), the result in assay [5] was inactive.

As for `Oc1cccc(-c2ccccc2)c1`, the call in assay [5] was inactive.

Consider `CC(C)O.CC(C)O.OCCN(CCO)CCO.OCCN(CCO)CCO.[Ti]`, for which, in assay [6], the AC50 was 72.4 µM (active). The result in [3] and in assay [4] was inactive.

Turning to `Cc1cc(C)cc(C)c1`, the compound was classed as inactive in assay [5].

As for `CCOP(=S)(OCC)SCS(=O)(=O)C(C)(C)C`, in [2], the compound was called inactive.

Consider `O=S1OC[C@@H]2[C@H](CO1)[C@]1(Cl)C(Cl)=C(Cl)[C@@]2(Cl)C1(Cl)Cl` (some centres not stated), for which the result in assay [5], in assay [3] and in assay [4] was inactive.

As for `OC[P+](CO)(CO)CO`, the AC50 in assay [5] is 2.83 µM (active).

Consider `O=[N+]([O-])c1ccc(Nc2ccccc2)cc1`, for which the result in assay [5] was inactive.

`CN(C)C(=S)S`: the AC50 in assay [6] was 71.7 µM (active); in assay [1], 250 µM (active). The result in [5], in [2], in assay [3] and in [4] was inactive.

For the compound `CC(C)(COCC1CO1)COCC1CO1` (configuration not stated), the compound was called inactive in assay [5].

As to `Cc1ccccc1OP(=O)(Oc1ccccc1C)Oc1ccccc1C`, the compound was called inactive in assay [5].

Turning to `OCCN(CCO)CCO`, the result in [6] and in assay [4] was inactive.

Turning to `CCOCn1c(-c2ccc(Cl)cc2)c(C#N)c(Br)c1C(F)(F)F`, the AC50 in assay [5] is 3.79 µM (active); in [3], 6.93 µM (active); in assay [4], 7.97 µM (active).

In the case of `CCOc1ccc(N)cc1`, in assay [2], the compound was classed as inactive.

`CCCSP(=S)(OCC)Oc1ccc(SC)cc1` (configuration not stated): the outcome in [5], in [2] and in assay [3] was inactive.

Turning to `Cc1cc(Cl)ccc1O`, the outcome in assay [5] and in [4] was inactive.

With `CCCCCCCCCCCCN(C)C`, the compound was called inactive in [5], in assay [3] and in assay [4].

For `CC(C)(C)c1cc([N+](=O)[O-])cc(C(C)(C)C)c1O`, the compound was classed as inactive in assay [5].

Consider `OC(Cc1ccccc1Cl)(Cn1cncn1)C1(Cl)CC1` (configuration not stated), for which the call in assay [5] was inactive.

Consider `O=[N+]([O-])c1ccc(Cl)c([N+](=O)[O-])c1`, for which the AC50 was 13.2 µM (active) in [6] and 22.3 µM (active) in [3].

As to `C[C@]12CC[C@@H](O)C[C@@H]1CC[C@@H]1[C@@H]2CC[C@]2(C)C(=O)CC[C@@H]12`, the compound was called inactive in assay [5].

Regarding `CC(C)=CC1C(C(=O)OCc2cccc(Oc3ccccc3)c2)C1(C)C` (configuration not stated), the AC50 in assay [5] is 9.92 µM (active). In [4], the compound was called inactive.

Consider `Cc1cc(Cl)ccc1N`, for which the compound was called inactive in assay [5].

These data come from PubChem BioAssay (EPA / NIEHS).
